Results filed as inconclusive are left out. Active and inactive are the calls of the source. Calls follow the shape of the dose curve; as a rule, active = well fitted cell-killing curve with a large enough effect; inconclusive = small, poorly fitted or top-dose-only effect, or effect the other way; inactive = no such curve, though single readings can be large or run the other way.
How the values were obtained:
[1] = Quantitative High-Throughput drug screen in 47 multiple myeloma cell lines against the NCATS MIPE library collection: L363_DSMZ cell viability assay (AID 1918984); conditions: L363 myeloma viability, CellTiter-Glo ATP luminescence, 48 h; viability (% of control): at 45.8 µM (top of the series); also: nearly all actives have a fitted effect of over 40% in size
Summary of the method: (§1)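 qHTS format: cells plated (500/well), pin-dosed with MIPE 4.0 compounds, kept 48 h at 37 °C. Readout was CellTiter-Glo luminescence, median RLU.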

[2] = Quantitative High-Throughput drug screen in 47 multiple myeloma cell lines against the NCATS MIPE library collection: OCIMY5_PLB cell viability assay (AID 1918988); also: nearly all actives have a fitted effect of over 65% in size
Summary of the method: as §1

[3] = Quantitative High-Throughput drug screen in 47 multiple myeloma cell lines against the NCATS MIPE library collection: OPM1_PLB cell viability assay (AID 1918989); also: nearly all actives have a fitted effect of over 40% in size;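 as to viability (% of control): 100% = DMSO-only wells and 0% = media-only wells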
Summary of the method: as §1

[4] = Quantitative High-Throughput drug screen in 47 multiple myeloma cell lines against the NCATS MIPE library collection: SKMM1_PLB cell viability assay (AID 1919863); conditions: SKMM1 myeloma viability, CellTiter-Glo ATP, 48 h; viability: stronger effect = lower value; also: nearly all actives have a fitted effect of over 35% in size
Summary of the method: as §1

[5] = Quantitative High-Throughput drug screen in 47 multiple myeloma cell lines against the NCATS MIPE library collection: U266_ATCC cell viability assay (AID 1919864); also: nearly all actives have a fitted effect of over 35% in size;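 as to viability (% of DMSO control): 0% = media-only wells without cells and 100% = DMSO-only wells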
Summary of the method: as §1

[6] = Quantitative High-Throughput drug screen in 47 multiple myeloma cell lines against the NCATS MIPE library collection: XG6_PLB cell viability assay (AID 1919865); also: nearly all actives have a fitted effect of over 40% in size;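 as to viability (% of control): 100% = DMSO-only wells and 0% = media-only wells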
Summary of the method: as §1

[7] = Quantitative High-Throughput drug screen in 47 multiple myeloma cell lines against the NCATS MIPE library collection: XG1_PLB cell viability assay (AID 1919866); also: nearly all actives have a fitted effect of over 35% in size
Summary of the method: as §1

[8] = Quantitative High-Throughput drug screen in 47 multiple myeloma cell lines against the NCATS MIPE library collection: PCM6_Riken cell viability assay (AID 1919870); also: nearly all actives have a fitted effect of over 30% in size;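 as to viability (% of control): 100% = DMSO-only wells and 0% = media-only wells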
Summary of the method: as §1

[9] = Quantitative High-Throughput drug screen in 47 multiple myeloma cell lines against the NCATS MIPE library collection: RPMI8226_ATCC cell viability assay (AID 1919871); also: nearly all actives have a fitted effect of over 30% in size
Summary of the method: as §1

[10] = Quantitative High-Throughput drug screen in 47 multiple myeloma cell lines against the NCATS MIPE library collection: KMS11_JCRBsus cell viability assay (AID 1919873); also: nearly all actives have a fitted effect of over 50% in size;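 as to viability (% of control): 100% = DMSO-only wells and 0% = media-only wells without cells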
Summary of the method: as §1

[11] = Quantitative High-Throughput drug screen in 47 multiple myeloma cell lines against the NCATS MIPE library collection: KMS28BM_JCRB cell viability assay (AID 1919874); also: nearly all actives have a fitted effect of over 35% in size
Summary of the method: as §1

[12] = Quantitative High-Throughput drug screen in 47 multiple myeloma cell lines against the NCATS MIPE library collection: PE2_PLB cell viability assay (AID 1919869); also: nearly all actives have a fitted effect of over 35% in size;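 as to viability (% of control): 100% = DMSO-only wells and 0% = cell-free media-only wells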
Summary of the method: as §1

[13] = Quantitative High-Throughput drug screen in 47 multiple myeloma cell lines against the NCATS MIPE library collection: OPM2_DSMZ cell viability assay (AID 1919872); also: nearly all actives have a fitted effect of over 30% in size
Summary of the method: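 Inhibition of cell viability is measured here. Each line was plated at 500 cells per well, treated with MIPE 4.0 drugs, kept 48 hours at 37C, then assayed for ATP content by CellTiter-Glo luminescence.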

[14] = Quantitative High-Throughput drug screen in 47 multiple myeloma cell lines against the NCATS MIPE library collection: OCIMY7_PLB cell viability assay (AID 1918987); conditions: OCI-MY7 myeloma viability, CellTiter-Glo ATP, 48 h; viability (% of DMSO): at 45.8 µM (top of the series); also: nearly all actives have a fitted effect of over 65% in size
Summary of the method: as §1

[15] = Quantitative High-Throughput drug screen in 47 multiple myeloma cell lines against the NCATS MIPE library collection: VP6_DJ cell viability assay (AID 1919867); also: nearly all actives have a fitted effect of over 40% in size;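 as to viability (% of DMSO): 100% = DMSO-only wells and 0% = wells with media alone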
Summary of the method: as §1

[16] = Quantitative High-Throughput drug screen in 47 multiple myeloma cell lines against the NCATS MIPE library collection: UTMC2_PLB cell viability assay (AID 1919868); conditions: CellTiter-Glo ATP luminescence, 48 h; viability (% of DMSO control): at 45.8 µM (top of the series); also: nearly all actives have a fitted effect of over 55% in size;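 as to viability (% of DMSO control): 100% = DMSO-only wells and 0% = media-only wells without cells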
Summary of the method: as §1
Potency is read from the fitted curve at half-maximal effect.

CCN1CCC(n2cc(CNc3cc(Cl)c4ncc(C#N)c(Nc5ccc(F)c(Cl)c5)c4c3)nn2)CC1
active: Potency [1] 4.69 µM | Potency [2] 4.18 µM | Potency [3] 18.7 µM | Potency [4] 5.9 µM | Potency [5] 20.9 µM | Potency [6] 14.8 µM | Potency [7] 23.5 µM | Potency [8] 20.9 µM | Potency [9] 16.6 µM | Potency [10] 20.9 µM | Potency [11] 20.9 µM

CCCCC(F)(F)[C@@]1(O)CC[C@H]2[C@H](CC(=O)[C@@H]2CCCCCCC(=O)O)O1
active: Potency [2] 0.235 µM
inactive: Potency [1] | Potency [3] | viability [4] 97.7% | Potency [5] | Potency [7] | Potency [12] | Potency [13] | Potency [10] | Potency [11]

COc1ccc2cc1Oc1ccc(cc1)C[C@H]1c3cc(c(OC)cc3CCN1C)Oc1c(OC)c(OC)cc3c1[C@H](C2)N(C)CC3
inactive: Potency [13]
active: Potency [1] 5.9 µM | Potency [14] 16.6 µM | Potency [2] 16.6 µM | Potency [5] 18.7 µM | Potency [6] 14.8 µM | Potency [7] 10.5 µM | Potency [15] 11.8 µM | Potency [9] 6.62 µM

Clc1ccc(C2(c3ccc(-c4cn[nH]c4)cc3)CCNCC2)cc1
active: Potency [1] 2.35 µM | Potency [14] 1.05 µM | Potency [2] 16.6 µM | Potency [3] 2.35 µM | Potency [6] 3.72 µM | Potency [7] 18.7 µM | Potency [16] 0.148 µM | Potency [12] 11.8 µM | Potency [8] 6.62 µM | Potency [13] 26.4 µM | Potency [11] 16.6 µM

O=C(O)C1=CO[C@@H](O[C@@H]2O[C@H](CO)[C@H](O)[C@H](O)[C@H]2O)[C@@H]2C(CO)=CC[C@H]12
active: Potency [9] 4.18 µM
inactive: Potency [1] | Potency [14] | Potency [3] | viability [4] 118% | Potency [6] | Potency [7] | Potency [15] | Potency [12] | Potency [13] | Potency [11]

C[C@H]1COC2=C1C(=O)C(=O)c1c2ccc2c1CCCC2(C)C
inactive: Potency [1] | Potency [11]
active: Potency [14] 13.2 µM | Potency [2] 20.9 µM | Potency [4] 14.8 µM | Potency [15] 16.6 µM | Potency [16] 9.35 µM | Potency [12] 26.4 µM

CC(C)n1c(C=C[C@H](O)C[C@H](O)CC(=O)O)c(-c2ccc(F)cc2)c2ccccc21
active: Potency [1] 4.18 µM | Potency [14] 4.18 µM | Potency [4] 16.6 µM | Potency [5] 4.18 µM | Potency [6] 16.6 µM | Potency [7] 4.69 µM | Potency [15] 16.6 µM | Potency [12] 14.8 µM | Potency [9] 18.7 µM | Potency [10] 8.33 µM

Cc1cc(-c2ncc(CC(=O)Nc3ccc(-c4cnccn4)cn3)cc2C)ccn1
inactive: viability [4] 117% | Potency [11]
active: Potency [1] 14.8 µM | Potency [2] 11.8 µM | Potency [3] 8.33 µM | Potency [5] 20.9 µM | Potency [6] 14.8 µM | Potency [7] 16.6 µM | Potency [15] 18.7 µM | Potency [12] 18.7 µM | Potency [10] 1.87 µM

CC1=C(C(=O)Nc2cc3cn[nH]c3cc2F)C(c2ccc(C(F)(F)F)cc2)CC(=O)N1 (stereo unspecified)
active: Potency [16] 8.33 µM | Potency [8] 10.5 µM
inactive: Potency [1] | Potency [2] | Potency [3] | viability [4] 160% | Potency [5] | Potency [6] | Potency [12] | Potency [9] | Potency [13] | Potency [11]

CCCCCCCCCCCCCC(=O)N[C@H](CO)[C@H](O)c1ccc([N+](=O)[O-])cc1
inactive: Potency [5] | Potency [13]
active: Potency [1] 16.6 µM | Potency [14] 16.6 µM | Potency [3] 26.4 µM | Potency [4] 7.43 µM | Potency [6] 23.5 µM | Potency [7] 20.9 µM | Potency [15] 26.4 µM | Potency [16] 18.7 µM | Potency [12] 26.4 µM | Potency [8] 20.9 µM | Potency [10] 23.5 µM

O=S(=O)(NCCNCC=Cc1ccc(Br)cc1)c1cccc2cnccc12
active: Potency [1] 2.96 µM | Potency [2] 14.8 µM | Potency [3] 8.33 µM | Potency [4] 18.7 µM | Potency [5] 20.9 µM | Potency [6] 2.64 µM | Potency [7] 5.26 µM | Potency [15] 5.26 µM | Potency [16] 7.43 µM | Potency [12] 16.6 µM | Potency [8] 16.6 µM | Potency [9] 20.9 µM | Potency [10] 16.6 µM | Potency [11] 16.6 µM

Fc1ccc(CNc2ncnc3ccc(F)cc23)cc1
inactive: viability [4] 104%
active: Potency [1] 5.26 µM | Potency [2] 16.6 µM | Potency [3] 16.6 µM | Potency [5] 13.2 µM | Potency [6] 14.8 µM | Potency [7] 4.69 µM | Potency [13] 2.96 µM | Potency [10] 10.5 µM

O=C(O)c1ccc(O)c2ncc(N3CCOCC3)cc12
active: Potency [1] 20.9 µM | Potency [2] 13.2 µM | Potency [4] 18.7 µM | Potency [12] 16.6 µM
inactive: Potency [3] | Potency [8] | Potency [13]

CC[C@H](C)n1cc(C)c2c(C(=O)NCc3c(C)cc(C)[nH]c3=O)cc(-c3ccc(N4CCNCC4)nc3)cc21
active: Potency [14] 23.5 µM | Potency [2] 23.5 µM | Potency [4] 20.9 µM | Potency [5] 16.6 µM | Potency [6] 16.6 µM | Potency [7] 9.35 µM | Potency [15] 11.8 µM | Potency [12] 23.5 µM | Potency [9] 26.4 µM | Potency [10] 23.5 µM | Potency [11] 23.5 µM
inactive: Potency [1]

CN(C)CCN(Cc1ccc(Cl)cc1)c1ccccn1
active: Potency [14] 14.8 µM | Potency [16] 16.6 µM | Potency [11] 14.8 µM
inactive: Potency [1] | Potency [9] | Potency [13]

CC[C@H](CC#N)OC(=O)N[C@@H](C)c1cccc(NC(=O)Nc2ccc(-c3cnco3)c(OC)c2)c1
active: Potency [1] 18.7 µM | Potency [14] 3.72 µM | Potency [2] 3.72 µM | Potency [4] 1.18 µM | Potency [5] 1.48 µM | Potency [6] 2.96 µM | Potency [15] 1.32 µM | Potency [16] 1.18 µM | Potency [12] 4.18 µM | Potency [8] 1.32 µM | Potency [9] 2.64 µM

CC(C)C[C@@H](N)[C@H](O)C(=O)N[C@H](C(=O)N[C@H](C(=O)N[C@@H](CC(=O)O)C(=O)O)C(C)C)C(C)C
inactive: Potency [1] | Potency [2] | viability [4] 122% | Potency [10]
active: Potency [3] 4.69 µM | Potency [6] 7.43 µM | Potency [7] 2.64 µM | Potency [15] 5.26 µM | Potency [12] 18.7 µM

CCNC(=O)CCCC=CC[C@@H]1[C@H](C=CC(O)CCc2ccccc2)[C@@H](O)C[C@@H]1O (stereo partly specified)
inactive: Potency [1] | Potency [3] | Potency [5] | Potency [6] | Potency [7] | Potency [16] | Potency [12] | Potency [8]
active: Potency [2] 26.4 µM | Potency [9] 16.6 µM | Potency [11] 3.32 µM

Cc1ccc(NC(=O)c2ccc(CN3CCN(C)CC3)cc2)cc1Nc1nc(-c2cccnc2)cs1
active: Potency [1] 9.35 µM | Potency [2] 23.5 µM | Potency [3] 9.35 µM | Potency [4] 23.5 µM | Potency [5] 23.5 µM | Potency [6] 7.43 µM | Potency [7] 13.2 µM | Potency [15] 8.33 µM | Potency [12] 11.8 µM | Potency [8] 4.18 µM | Potency [9] 18.7 µM | Potency [10] 10.5 µM

O=C(c1ccc(F)c(F)c1Nc1ccc(I)cc1F)N1CC(O)([C@H]2CCCCN2)C1
inactive: Potency [14]
active: Potency [1] 1.66 µM | Potency [2] 18.7 µM | Potency [4] 16.6 µM | Potency [5] 23.5 µM | Potency [6] 18.7 µM | Potency [7] 16.6 µM | Potency [12] 7.43 µM | Potency [13] 13.2 µM | Potency [10] 18.7 µM | Potency [11] 20.9 µM

Clc1ccc(COC(Cn2ccnc2)c2ccc(Cl)cc2Cl)c(Cl)c1 (stereo unspecified)
active: Potency [1] 20.9 µM | Potency [2] 26.4 µM | Potency [3] 18.7 µM | Potency [4] 20.9 µM | Potency [6] 18.7 µM | Potency [15] 18.7 µM | Potency [10] 23.5 µM | Potency [11] 20.9 µM

From PubChem BioAssay (NCATS)
